For 1 compound, outcome results are on record in PubChem BioAssay AID624311 (Broad Institute, 2012).

The target of this assay is Protein disulfide-isomerase (Homo sapiens) (UniProt P07237). Kind of assay: PDI-driven insulin aggregation, ProteoStat dye readout – biochemical, fluorescence, dry powder samples, orthogonal assay for PDI inhibitor project, confirmation (AID 624311).

Activity calls are given as the source filed them.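 Rule for the calls: active = fluorescence dropping 30% or more below neutral controls, activity change at or below -30%; inactive = the rest.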

Chain of Protein disulfide-isomerase (Homo sapiens) (P07237 whole entry, looked up): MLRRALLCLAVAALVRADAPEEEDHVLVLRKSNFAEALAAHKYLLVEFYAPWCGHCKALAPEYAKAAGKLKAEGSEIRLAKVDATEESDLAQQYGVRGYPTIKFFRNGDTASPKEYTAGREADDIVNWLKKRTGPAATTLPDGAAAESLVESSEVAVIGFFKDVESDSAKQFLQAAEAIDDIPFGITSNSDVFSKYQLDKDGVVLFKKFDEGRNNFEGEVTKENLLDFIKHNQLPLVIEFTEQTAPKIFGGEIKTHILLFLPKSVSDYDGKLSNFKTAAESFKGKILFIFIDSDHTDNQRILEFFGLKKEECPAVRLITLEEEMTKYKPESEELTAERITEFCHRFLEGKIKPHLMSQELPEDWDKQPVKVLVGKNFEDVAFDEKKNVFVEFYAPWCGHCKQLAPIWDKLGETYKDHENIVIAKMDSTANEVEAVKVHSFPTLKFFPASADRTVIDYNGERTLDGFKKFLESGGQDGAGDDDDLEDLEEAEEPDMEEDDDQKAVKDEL

For the compound `C[C@H]1CN([C@@H](C)CO)C(=O)c2cccc(NS(C)(=O)=O)c2O[C@H]1CN(C)Cc1ccc(Oc2ccccc2)cc1`, the compound was classed as inactive.
